Screening results (PubChem)
An excerpt weighted towards active compounds, which were near 4.1% of everything screened.
DAX1 inh-1: DAX1 (NR0B1) inhibition, primary screen. HEK293T StAR-luciferase reporter, SF-1/DAX-1 repression relief. inhibition, % at 6.8 µM. actives 1.1% (n = 370,000);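 active means inhibition above the mean over all tested compounds plus 3 SD, cut at about 3.6% in these data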;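 further: 0% = DAX-1 cells with DMSO and 100% = cells lacking DAX-1 with DMSO; higher inhibition means more luminescence from relief of DAX-1 repression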
DAX1 inh-2: inhibits human nuclear receptor DAX1 | P51843 | HEK293 Gal4-DAX1 luciferase reporter, luminescence | inhibition, % at 6.75 µM | actives 0.99% (n = 340,000);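 active means inhibition above the mean over all tested compounds plus 3 SD, cut at about 4.2% in these data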;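 further: 0% = DAX1-transfected cells with DMSO and 100% = empty-vector control cells with DMSO; inhibition shows as a rise in luminescence from relieved DAX1 repression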
Target sequence (P51843 207-470 limits assumed): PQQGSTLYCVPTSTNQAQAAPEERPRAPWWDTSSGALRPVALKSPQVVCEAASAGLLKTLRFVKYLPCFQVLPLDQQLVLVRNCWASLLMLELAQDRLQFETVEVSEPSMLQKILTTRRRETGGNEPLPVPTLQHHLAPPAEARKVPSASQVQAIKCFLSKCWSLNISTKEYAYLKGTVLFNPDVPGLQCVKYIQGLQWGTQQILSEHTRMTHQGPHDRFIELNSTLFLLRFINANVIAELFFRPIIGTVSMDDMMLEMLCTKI
ssDAF12 agonist: activates DAF-12 receptor from parasite S. stercoralis; actives 1% (n = 370,000); HEK293 ssDAF-12/GRIP1 lit1-tk-luc reporter, luminescence; % of 3 µM dafachronic acid response; activation, % at 6.8 µM; AID 652126;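 active means activation above the mean over all tested compounds plus 3 SD, cut at about 0.9% in these data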;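 further: 0% = DMSO-only wells and 100% = 3 µM delta7-dafachronic acid wells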
hcDAF12 agonist: H. contortus DAF-12 activation, primary screen; HEK293 hcDAF-12 lit1-tk-luc reporter, luminescence; 0% DMSO, 100% Δ7-dafachronic acid; activation, % at 6.8 µM; actives 1.4% (n = 370,000);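 active means activation above the mean of all tested compounds plus 3 SD, cut at about 5.5% in these data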;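 further: 100% = response to 3 µM Δ7-dafachronic acid high control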
hgDAF12 agonist: agonists of H. glycines DAF-12 nuclear receptor | HEK293 GAL4-hgDAF12 UAS-luciferase reporter, agonist luminescence; normalized to butyrate control | activation, % at 6.8 µM | actives 1.8% (n = 370,000) | AID 687014;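 active means activation above a cutoff set at the mean of all screened compounds plus 3 SD, cut at about 10% in these data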;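 further: 0% = DMSO wells and 100% = sodium butyrate wells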
An asterisk follows results filed as active; / = no result given.

SMILES | DAX1 inh-1 | DAX1 inh-2 | ssDAF12 agonist | hcDAF12 agonist | hgDAF12 agonist
Cc1cc(NC(=O)c2ccc3c(c2)C(=O)N(CC(C)C)C3=O)no1 | -0.3 | -1.6 | -0.1 | -0.3 | 0.1
CC(C)CN1CCN(Cc2c[nH]c3ccccc23)CC1CCO (centres undefined) | 0.0 | -0.7 | 0.6 | 3.0 | 1.2
O=C(O)c1ccc(-n2nnnc2Oc2ccccc2C(=O)N2CCOCC2)cc1 | -0.5 | 4.9* | -1.0 | -0.7 | -0.5
O=Cc1ccccc1OCc1ccc2c(c1)OCO2 | 1.0 | 4.5* | 0.4 | 5.0 | 9.6
Cc1cccc(N2CCN(C(=O)c3ccccc3NC(=O)C3CC=CCC3C(=O)O)CC2)c1 (centres undefined) | 0.0 | 4.4* | -1.0 | 0.5 | 0.4
COc1ccc(C2C3=C(CC(C)(C)CC3=O)Nc3c2c(=O)[nH]c(=O)n3Cc2ccccc2)cc1OC (centres undefined) | 0.0 | 0.3 | 0.1 | 3.5 | -0.4
Cc1nn(-c2ccc(N3CCCCC3)nn2)c(C)c1CCC(=O)Nc1ccc(F)c(F)c1 | 1.1 | -0.5 | -1.0 | 6.4* | 6.1
CN[C@H]1C[C@H]2c3[nH]c4c(-c5ccc6c(c5)OCO6)cccc4c3CCN2C[C@H]1[C@H](C)O | -0.7 | / | -1.0 | -2.7 | -0.3
CCc1ccc(NC(=O)c2[nH]c(C)c(C(C)=O)c2C)cc1 | 2.4 | 1.1 | -0.7 | 0.5 | 12.9*
COc1ccc(NC(=O)Nc2ccc3c(c2)C(=O)N([C@H](C)CO)C[C@H](C)[C@H](CN(C)C)OCCCC[C@@H](C)O3)cc1 | 0.5 | / | -0.4 | -1.3 | 0.8
COc1ccc(CN2C(=O)c3ccnn3CC2(C)c2nnnn2-c2c(C)cccc2C)cc1 (centres undefined) | 0.2 | / | -1.1 | -0.1 | 2.0
O=c1nc(Nc2ccccc2)oc2ccccc12 | 0.9 | 5.8* | -0.3 | 3.7 | 8.5
Cn1cc(CCOCc2ccccc2)c2ccccc21 | 1.6 | / | 0.0 | 2.9 | 5.7
CCOc1cccc(/C=N\NC(=O)Cc2cccs2)c1O | 0.2 | / | -1.1 | -0.3 | 0.1
Cc1cccc(/C=N/NC(=O)c2ccc(Br)cc2)c1 | 1.8 | 2.2 | -0.2 | 4.1 | 11.9*
COC(=O)c1cc(C(C)=O)c(C)[nH]c1=O | 0.0 | 5.9* | -1.1 | -1.6 | -1.1
Cc1ccc(-n2ncc3c(SCC(N)=O)ncnc32)cc1C | 1.9 | 4.3* | -0.4 | 4.5 | 7.6
O=C(Nc1ccc(Br)cc1)N1CCCC(O)C1 (centres undefined) | 1.5 | 0.4 | -1.5 | 0.3 | 3.1
C(=C\c1ccccc1)/CSc1nc2ncccc2[nH]1 | 0.5 | 4.5* | 0.0 | 0.9 | 5.3
Cc1csc(SCC(=O)NC(=O)c2ccccc2)n1 | 2.2 | 1.2 | -0.9 | -1.4 | -0.8
c1ccc2c(c1)-c1nc3ccccc3cc1C2N1CCCCC1 (centres undefined) | 4.2* | 2.5 | 1.4* | 3.5 | 9.8
O=C(CCCCCN1C(=O)C2C3C=CC(C3)C2C1=O)Nc1cc(F)cc(F)c1 (centres undefined) | -3.3 | / | -2.0 | -4.0 | -5.2
CCn1c(O)c(C2=c3ccccc3=NC2=O)c2cc(Br)ccc21 | -0.2 | / | 1.0* | 4.6 | 2.7
CC(CNC(=O)c1cccs1)c1ccc([N+](=O)[O-])cc1 (centres undefined) | -3.0 | 1.0 | -1.2 | -1.2 | -3.2
Cc1oncc1-c1csc(-c2ccccc2)n1 | 0.4 | 5.3* | -1.2 | 1.0 | 5.7
SMILES | DAX1 inh-1 | DAX1 inh-2 | ssDAF12 agonist | hcDAF12 agonist | hgDAF12 agonist
C/C(=N\NC(=O)c1csc(C)c1C)c1ccco1 | 0.9 | 0.8 | -0.5 | 2.1 | 6.9
O=C(CCn1c(=S)oc2ccccc21)NC1CCCCC1 | 0.0 | 4.2 | 5.3* | 0.1 | 2.7
COc1cc(C2Nc3ccccc3C(=O)N2c2ccc3c(c2)OCCO3)ccc1OCC(C)C (centres undefined) | 2.4 | -2.8 | 0.0 | 5.2 | 11.5*
Cc1c(Cl)cnc(NC(=O)COC(=O)CCS(=O)(=O)c2ccccc2)c1Cl | -0.7 | 0.1 | -1.2 | 0.8 | 0.5
CCOC(=O)C1=C(C)N=c2s/c(=C/c3ccc(OCC(=O)O)cc3)c(=O)n2C1c1ccc(OC)cc1OC (centres undefined) | 0.7 | -0.9 | 1.8* | 0.3 | 0.8
O=C(Nc1nnc(/C=C/c2ccccc2)s1)c1ccco1 | -0.2 | -1.1 | 1.6* | 0.2 | 4.6
CCCCN(C)C(=O)Cn1nc(Cc2ccncc2)c2ccccc2c1=O | 0.0 | 14.5* | -1.1 | -1.6 | -1.2
CC(=O)Nc1ccc2c(c1)[nH]c(=O)c1ccccc12 | 0.8 | 4.6* | -0.8 | -0.1 | 6.5
Cc1ccc(N=Nc2c(N)n(-c3ccccc3)[nH]c2=O)cc1 | 0.6 | 2.6 | 0.3 | 5.6* | 9.1
CCn1cc(C(=O)NCCCN2CCN(C)CC2)c(=O)c2cc(S(=O)(=O)N3CCc4ccccc4C3)ccc21 | -0.4 | 2.9 | 1.5* | 1.2 | -1.9
CC(OC(=O)/C=C/c1cccc(F)c1)C(=O)NC1CCCCC1C (centres undefined) | -0.7 | 0.4 | -1.1 | -0.5 | -1.6
O=C(CC1CCCC1)Nc1nnc(C2CC2)s1 | -0.1 | 4.6* | -1.0 | -0.2 | 3.4
N#Cc1c(-c2ccccc2)cc2nc3ccccc3n2c1N | -0.4 | 4.3* | -0.5 | -1.0 | -0.6
O/N=C/c1ccc2ccccc2n1 | 1.1 | 0.7 | -1.0 | 2.0 | 8.9
C=C1C(=O)[C@]23C[C@H]1CC[C@H]2[C@]1(C)[C@@H](O)CC[C@@](C)(C(=O)O)[C@H]1C[C@@H]3O | 4.3* | / | -0.5 | -0.3 | -0.6
C=C(C)C1(O)OC(=O)C=C1OC (centres undefined) | 2.2 | 4.2 | 0.1 | 6.5* | 0.1
O=c1c(Br)c(N2CCOCC2)cnn1-c1ccccc1 | 1.7 | 1.7 | -1.0 | 3.2 | 3.0
COC(=O)[C@]12C[C@H](CC(=O)NCc3ccccc3)C(=O)N(Cc3ccccc3)C1=C[C@H](C(C)C)O[C@@H]2C1CC1 | 0.4 | / | -0.5 | 0.1 | 0.4
COc1cc(SC)ccc1C(=O)Nc1ccncc1 | -0.8 | -1.6 | -1.2 | -1.7 | 3.7
Cc1cccc(NC(=O)Nc2nc3ncccn3c2-c2ccc(F)cc2)c1 | -1.2 | / | -0.2 | -0.9 | -1.5
O=C(OCC(=O)N1CCc2ccccc2C1)c1ccc(F)cc1Cl | 0.6 | 0.6 | -1.0 | -0.2 | 10.9*
Nc1ncnc2c1ncn2[C@@H]1O[C@H](C(=O)N[C@@H](CCc2ccccc2)C(=O)O)[C@@H](O)[C@H]1O | 1.2 | / | -1.6 | -0.7 | -2.9
CCOC(=O)c1sc(NC(=O)Nc2ccccc2F)nc1C | 3.7* | -2.2 | -0.5 | 3.2 | 2.4
CCN(CC)c1ccc(/C=N/NC(=O)OC(C)(C)C)cc1 | 1.6 | 4.9* | 0.6 | 2.6 | 5.1
Cc1ccc(Nc2ccc(N3CCN(c4ccc([N+](=O)[O-])cc4)CC3)nn2)cc1 | 0.2 | 4.5* | -0.7 | -1.1 | -2.5
SMILES | DAX1 inh-1 | DAX1 inh-2 | ssDAF12 agonist | hcDAF12 agonist | hgDAF12 agonist
COCCNc1c(-c2ccc(OC)c(OC)c2)nc2ccc(Cl)cn12 | -0.2 | -1.6 | -1.9 | -3.8 | -3.8
CN[C@H]1C[C@H]2c3[nH]c4cccc(-c5ccccc5)c4c3CCN2C[C@H]1[C@H](C)O | -0.8 | / | -0.2 | -2.5 | 1.5
CC(C)(C)c1cc(-c2ccccc2)no1 | -0.4 | 0.5 | -1.4 | -1.5 | 0.8
Cc1nc2ccc(S(=O)(=O)NCC(=O)N3CCc4ccccc43)cc2s1 | 0.8 | 0.8 | 0.9* | 2.9 | -0.4
Cc1ccc(C)c(NC(=S)NCCCN2CCOCC2)c1 | 0.6 | 0.0 | 0.9* | -1.4 | 3.1
CCCCN1CN2Cc3cc(F)ccc3C2CS1(=O)=O (centres undefined) | 0.2 | / | -0.2 | -0.9 | 2.1
